Reference: PubChem BioAssay AID1508623 (National Center for Advancing Translational Sciences (NCATS), 2021)
Hit rate of the full screen: of about 48,000 compounds, about 450 (0.94%) were called active. Another 19% or so got no clear call; they are omitted. Calls come from the whole dose curve; as a rule, active = well fitted inhibition curve with a large enough effect; inconclusive = small, poorly fitted or top-dose-only effect; inactive = no such curve, though single readings can be large or run the other way. For the sample, actives were picked, then their nearest neighbours and some compounds at random.

Assay: Primary qHTS for Identification of Small Molecule Inhibitors of Huntingtin Promoter Activity; note: nearly all actives have a fitted effect of over 50% in size
Details: HEK293 HTT promoter firefly luciferase reporter (activity 0% = vehicle and -100% = no light), 24 h; series mostly up to 57.5 µM; activity change, negative = inhibition: at the top concentration
Excerpt: Assay Provider: Russell L. Margolis M.D.
Department Neurology, Johns Hopkins University School of Medicine, Baltimore, MD
Huntington's Disease (HD) is a neurodegenerative disorder caused by a CAG repeat expansion in exon 1 of huntingtin (HTT). While there are currently no disease-modifying treatments for HD, recent efforts have focused on development of nucleotide-based therapeutics to lower HTT expression. As an alternative to siRNA or oligonucleotide methods, we hypothesized that suppression of HTT expression might be accomplished by small molecules that either (1) directly decrease HTT expression by suppressing HTT promoter activity or (2) indirectly decrease HTT expression by increasing the promoter activity of HTT-AS, the gene antisense to HTT that appears to inhibit expression of HTT.
We developed and employed a high throughput screen for modifiers of HTT and HTT-AS promoter activity using luminescent reporter HEK293 cells; of the 52,041 compounds tested, we identified 898 replicable hits. We used a rigorous stepwise approach to assess compound toxicity and the capacity of the compounds to specifically lower huntingtin protein in 5 different cell lines, including HEK293 cells, HD lymphoblastoid cells, mouse primary neurons, HD iPSCs differentiated into cortical-like neurons, and HD hESCs. We found no compounds which were able to lower huntingtin without lowering cell viability in all assays, though the potential efficacy of a few compounds at non-toxic doses could not be excluded.
SEQUENCE No. (1, 2, 3, etc.); […] (e.g., Cells, Incubation, Reagent, etc.); VALUE and DESCRIPTION.
1; Reagent; 4 uL; 2,500 Hek293 luciferase reporter cells per wells
3; Compound; 23 nL; Control inhibitor / compound library
5; Reagent; 2.5 uL; Firefly Luc reagent; Dual-Glo Luciferase Reporter Assay System (Promega)
6; Time; 10 min; room temperature incubation
7; Detection; Luminescence; FLuc
NOTES (numbers refer to sequence above)
1; High-throughput screening, measuring luminescence from a Hek293 luciferase reporter, was performed in 1,536 well white-walled tissue-culture treated plates. 2,500 cells were plated in 4 µL of Opti-MEM per well using a Multidrop Combi Reagent Dispenser (ThermoFisher).
2; Assay plates were cultured for 24 hours.
3; Control inhibitor (PTC124; final concentration of 50 uM) and compound library (at final concentrations of 460 nM - 57.5 uM) were added to the assay plate using the Kalypsis Pintool Robotic System equipped with 1536 pinheads.
4; Cells were then incubated for 24 hours at 37 degrees C prior to luminescence measurements.
5; In all cases, luminescence was measured using the Dual-Glo Luciferase Reporter Assay System (Promega) following the manufacturer's instructions.
6; Room temperature incubation.
7; Luminescence signal was obtained using the PerkinElmer ViewLux plate reader. Results were normalized to vehicle control (0% activity) and zero RLU (-100% activity).
Potency is the fitted concentration of half-maximal effect.

Activity change, negative = inhibition, inactive:
COc1ccc(-c2noc(CSc3nc(C)cc(=O)[nH]3)n2)cc1OC -20.2%, Cc1ccc2nc(NC(=O)c3nc(SCc4ccccc4F)ncc3Cl)sc2c1 -12.5%, CCS(=O)(=O)N1CCc2cc(C(=O)NCc3ccc(C)cc3)ccc21 -14.9%, COc1cccc(-n2c(=O)c3c(C)c(C(=O)N(C)C)sc3n(Cc3cccc(C)c3)c2=O)c1 -4.23%, Cc1ccc2c(=O)c(C(=O)c3ccc(Cl)cc3)cn(CC(=O)NC3CCCCC3)c2n1 12.6%, CCc1ccccc1NC(=O)c1ccc2nc(CCc3ccccc3)oc2c1 0%, Cc1ccc2nc(COc3cccc(NC(=O)c4cccc(Cl)c4)c3)cc(=O)n2c1 -0.53%, COc1ccc(OCCn2cc(C(=O)C3CCCCC3)c3ccccc32)cc1 -27.6%, CCN(CC)S(=O)(=O)c1ccc2c(c1)N(CC(=O)NCC(C)c1ccccc1)C(=O)CO2 (stereo not drawn) -11.4%, CCC(Sc1nnc(-c2ccc(OC)cc2)c(-c2ccc(OC)cc2)n1)C(=O)NC1CCCCC1 (stereo not drawn) 5.07%, O=c1n(Cc2cccc(C(F)(F)F)c2)c2ccccc2c2nc(-c3ccccc3)nn12 -9.87%, COc1cccc(Nc2nc3ccccc3c3nncn23)c1 -14.9%, COc1ccc2c(c1)C=C(C(=O)NCc1cc(Br)ccc1OC)CO2 -23.7%, O=C(c1ccc2c(c1)N(Cc1ccccc1)C(=O)c1ccccc1S2(=O)=O)N1CCCC1 -7.16%, CCOc1ccc2nc(N3CCCC(C(=O)Nc4cc(C)ccc4C)C3)sc2c1 (stereo not drawn) 38.3%, CCN1CCN(c2ncnc3c2cnn3-c2ccc(C)c(C)c2)CC1 -8.96%, Cc1ccc(Cl)cc1N1CCN(S(=O)(=O)c2cc3[nH]c(=O)c(=O)[nH]c3cc2C)CC1 -8.72%, COc1ccc(C(=O)NCC(c2ccc(N(C)C)cc2)N2CCc3ccccc32)c(OC)c1 (stereo not drawn) -17.2%, CCOC(=O)c1c(C)[nH]c(CCC(=O)NCCCN2CCN(c3cccc(Cl)c3)CC2)c1C -29.4%, O=C(Cn1c(-c2cccs2)cc2ccccc21)NCCc1ccc(Cl)cc1 -23.6%, O=C(/C=C/c1ccccc1)N1CCN(Cc2cc(=O)n3nc(-c4ccccc4F)sc3n2)CC1 -11.1%, Cc1ccc(Oc2c(C(F)(F)F)oc3c(CN4CCCCC4)c(O)ccc3c2=O)cc1 -41.6%, CCN(CC)c1ccc(NC(=O)CN2CCN(CC(=O)Nc3ccc(Cl)cc3)CC2)cc1 -28.4%, O=C(c1cccc(Cl)c1)N1CCN(CCc2ccncc2)CC1 -11.7%, CCCN(CCC)CCNC(=O)Cn1cnc2sc(C)c(S(=O)(=O)N3CCC(C)CC3)c2c1=O -16.4%, Cc1ccc(CNC(=O)CCc2c(C)nc3nc(CNC(=O)OC(C)(C)C)nn3c2C)cc1 -20.6%, CSc1nc(-c2ccc(F)cc2)nc2c1Cc1c(CO)cnc(C)c1O2 -12.1%, CCOc1ccc(NC(=O)C2CCN(S(=O)(=O)c3cc(-c4noc(C)n4)ccc3C)CC2)cc1 -10.5%, Cc1cccc(CSc2nc3ccncc3n2Cc2ccc(C(=O)O)cc2)c1 4.83%, CCOC(=O)c1ccc(NC(=O)c2csc3c2CCCCC3)cc1 -10.1%, COc1ccccc1NC(=O)c1cc(C2CC2)nc2c1c(C)nn2-c1ccc(C)cc1 -10.5%, CC(C)c1ccc(NC(=O)c2cc(S(=O)(=O)N3CCc4ccccc4C3)ccc2F)cc1 -20%, Cc1ccc(Cl)cc1-n1ncc2c(N3CCC(C(N)=O)CC3)ncnc21 -30.7%, Cc1ccc(CSc2nc3cccnc3n2Cc2ccc(C(=O)NC3CC3)cc2)cc1 9.61%, CCC1CN(S(=O)(=O)c2cc(-c3cc(C)no3)ccc2C)c2cc(C)ccc2O1 (stereo not drawn) -13.3%, Cc1cccc(C)c1NC(=O)c1ccc(N)cc1 2.97%, COc1c(Cl)cc(Cl)cc1C(=O)Nc1cccc2cccnc12 -11.6%, Cc1cc2c(cc1S(=O)(=O)CCC(=O)NCc1ccccc1)OCC(=O)N2 -5.35%, CSc1ncc(C(=O)NCc2ccccc2Cl)c(C(F)(F)F)n1 -7.35%, CC(=O)N1CCCc2cc(S(=O)(=O)Nc3ccc(Cl)cc3F)ccc21 -28.1%, CCc1cccc(NC(=O)CN(C)S(=O)(=O)c2ccc3[nH]c4c(c3c2)CCCC4)c1 -24.5%, C[C@@H](NC(=O)c1ncnc(N)c1Cl)c1ncc(C(=O)Nc2cc(C(F)(F)F)c(Cl)cn2)s1 -16.3%, COc1cccc(C(=O)c2sc3nc(-c4ccccc4)cc(C(F)(F)F)c3c2N)c1 -24.4%, Cc1ccc(Cl)cc1N(C)C(=O)Cn1nc(Cc2cccnc2)c2ccccc2c1=O -22%, Cc1c(CCNC(=O)c2ccc(C(F)(F)F)cc2)sc2nc(-c3ccc(F)cc3)nn12 4.17%, CCOC(=O)c1ccc(NC(=O)C2CC(=O)N(c3ccc(C(C)C)cc3)C2)cc1 (stereo not drawn) 4.03%, COc1ccc(OC)c(-n2nnc3c(sc4nc(C)c(Br)c(C)c43)c2=O)c1 -16%, COC(=O)c1sccc1S(=O)(=O)N(CC(=O)Nc1ccc(C)c(F)c1)c1ccc(C)c(C)c1 -10.9%, CCCCNc1ccc(-c2nc(-c3ccncc3)no2)cc1[N+](=O)[O-] 0.996%, Cc1cc(C)c(/C=C/c2onc(C)c2S(=O)(=O)N2CCC(C(=O)Nc3ccc(Cl)cc3C)CC2)c(C)c1 3.16%, Cc1ccc(-n2nnnc2CNC(=O)c2ccccc2C)cc1C 1.21%, Fc1ccc(C(Nc2ccc(Cl)c(C(F)(F)F)c2)c2nnc(-c3ccccc3)o2)cc1 (stereo not drawn) -35.9%, CC(=O)c1sc(N2C(=O)c3oc4ccccc4c(=O)c3C2c2ccc(C)cc2)nc1C (stereo not drawn) -13.5% [at 11.5 µM]

Potency, active:
COc1ccccc1N1CCN(C(CNC(=O)C(=O)NCc2ccc(C)cc2)c2cccnc2)CC1 (stereo not drawn) 11.2 µM, CCc1ccc(NC(=O)CN2CCSc3ccc(S(=O)(=O)N4CCCC4)cc32)cc1 31.6 µM, CC(C)c1ccc(NC(=O)C2CCN(c3nc(-c4ccc(C(C)C)cc4)no3)CC2)cc1 0.0891 µM, Cc1ccc(NC(=O)c2cc(S(=O)(=O)NCCC3=CCCCC3)ccc2F)cc1C 28.2 µM, Cc1ccc(-n2ncc3c(N4CCC(C(N)=O)CC4)ncnc32)cc1 0.316 µM
